Test [1] in a line: qHTS for Inhibitors of the Functional Ribonucleoprotein Complex (vRNP) of Lassa (LASV) Arenavirus: LASV Primary Screen - GLuc reporter signal (AID 1347082; calls by dose curve; tested in HEK293 reporter line; note: nearly all actives have a fitted effect of over 60% in size; note: potency is the fitted concentration of half-maximal effect; for activity change, negative = inhibition: % is set by controls: 0 for no effect and ±100 for the full control effect). A general note: qHTS replaces the single test concentration by a dilution series.
The nature of test [2]: qHTS for Inhibitors of the Functional Ribonucleoprotein Complex (vRNP) of Lassa (LASV) Arenavirus: Viability assay - alamar blue signal for LASV Primary Screen (AID 1347083; calls by dose curve; tested in HEK293 reporter line; note: nearly all actives have a fitted effect of over 80% in size; note: potency is the fitted concentration of half-maximal effect).
The target of test [3] is Nucleoprotein (Lymphocytic choriomeningitis virus (strain Armstrong)) (UniProt P09992). In words: qHTS for Inhibitors of the Functional Ribonucleoprotein Complex (vRNP) of Lymphocytic Choriomeningitis Arenaviruses (LCMV): LCMV Primary Screen - GLuc reporter signal (AID 1347086). For activity change, negative = inhibition: % is set by controls: 0 for no effect and ±100 for the full control effect. Note: nearly all actives have a fitted effect of over 70% in size. Note: potency is the fitted concentration of half-maximal effect.
Sequence of Nucleoprotein (Lymphocytic choriomeningitis virus (strain Armstrong)) (P09992 whole entry, looked up): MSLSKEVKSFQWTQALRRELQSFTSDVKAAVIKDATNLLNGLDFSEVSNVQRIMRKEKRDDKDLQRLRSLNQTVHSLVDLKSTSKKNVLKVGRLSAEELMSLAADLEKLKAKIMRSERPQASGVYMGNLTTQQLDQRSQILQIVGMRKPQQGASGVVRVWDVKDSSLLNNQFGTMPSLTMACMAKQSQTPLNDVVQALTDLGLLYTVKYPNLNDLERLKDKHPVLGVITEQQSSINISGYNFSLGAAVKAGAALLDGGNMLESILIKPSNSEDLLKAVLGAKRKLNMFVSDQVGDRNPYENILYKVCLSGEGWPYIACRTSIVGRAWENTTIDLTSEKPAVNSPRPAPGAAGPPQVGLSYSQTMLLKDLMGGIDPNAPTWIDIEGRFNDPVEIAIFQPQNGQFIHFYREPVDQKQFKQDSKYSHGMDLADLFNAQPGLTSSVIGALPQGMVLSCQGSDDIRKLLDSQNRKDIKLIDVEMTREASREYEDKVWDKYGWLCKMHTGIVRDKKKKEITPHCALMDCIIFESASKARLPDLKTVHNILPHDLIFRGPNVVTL
Test [4] can be described thus: Cytotoxicity counterscreen for inhibitors of SARS-CoV-2 cell entry (AID 1645845). Note: nearly all actives have a fitted effect of over 50% in size. The procedure, abridged: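 48 h compound treatment (after 1 h preincubation), HEK293-ACE2 cells, 37 C/5% CO2; ATP luminescence endpoint; normalized to cell wells and media blanks.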
A general note: The purpose of a counterscreen is to sort out artefacts and off-target activity.

In test [5] the test system is CRL-7250. In words: qHTS assay to identify novel small-molecules to repurpose for Merkel cell carcinoma treatment (AID 1296009; active = well fitted inhibition curve with a large enough effect; note: nearly all actives have a fitted effect of over 60% in size). The note with it: MCC and control cell lines, CellTiter-Glo viability, 72 h; series mostly up to 92 µM. Put shortly: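 72 hr, 37 degree celsius; NPC 8-pt / MIPE 11-pt dose response; compound pinned in DMSO; CellTiter-Glo, 10 min RT, luminescence; normalized to no-cell and DMSO controls.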

Test [6] can be described thus: qHTS for Inhibitors of the Functional Ribonucleoprotein Complex (vRNP) of Lymphocytic Choriomeningitis Arenaviruses (LCMV): Viability assay - alamar blue signal for LCMV Primary Screen (AID 1347085; calls by dose curve; tested in HEK293 reporter line; note: nearly all actives have a fitted effect of over 80% in size; note: potency is the fitted concentration of half-maximal effect).
Test [7] is described as follows: Primary qHTS to identify inhibitors of SARS-CoV-2 cell entry (AID 1645846). Note: nearly all actives have a fitted effect of over 45% in size. Note: potency is the fitted concentration of half-maximal effect. The note with it: activity change, negative = inhibition: at 57.1 µM (top of the series) unless noted. The procedure, abridged:
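Inhibition of spike-mediated entry was scored in human ACE2-transfected Expi293F cells. Particles were MLV-pseudotyped with Wuhan-Hu-1 S carrying a 19-aa C-terminal deletion; signal was luciferase after two days, scaled between spike PP and fusion-protein-free PP.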

Test [8] in a line: qHTS profiling of the MIPE4 collection as inhibitors of Plasmodium falciparum (3D7) proliferation (AID 743344; call rule not given here;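 note: scaled between DMSO vehicle wells and 0.29 µM artemisinin as full inhibition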). Particulars: P. falciparum 3D7 in erythrocytes, SYBR Green DNA fluorescence, 72 h; at 28.5 µM (top of the series) unless noted. Put shortly:
(§1)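 Erythrocytes infected with P. falciparum (0.3% parasitemia, 2.5% hematocrit) incubated with compounds 72 h at 37 C, 5% CO2. Lysis with saponin/Triton buffer containing SYBR Green I, overnight at room temperature in the dark; DNA fluorescence (485/535 nm) normalised to 0.29 uM artemisinin and DMSO.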

A short description of test [9]: qHTS profiling of the MIPE4 collection as inhibitors of Plasmodium falciparum (DD2) proliferation (AID 743345; call rule not given here). Particulars: P. falciparum Dd2 in erythrocytes, SYBR Green DNA, 72 h; at 28.5 µM (top of the series) unless noted. The procedure, abridged: as §1
A short description of test [10]: qHTS profiling of the MIPE4 collection as inhibitors of Plasmodium falciparum (DD2) proliferation (Rep 2) (AID 743346; call rule not given here). Particulars: P. falciparum Dd2 in erythrocytes, SYBR Green DNA, 72 h; at 28.5 µM (top of the series) unless noted. The procedure, abridged: as §1
A short description of test [11]: Confirmatory qHTS for activators (rescue) of SARS-CoV-2 Cytopathic Effect (CPE) (AID 1508606). Note: potency is the fitted concentration of half-maximal effect; nearly all actives have a fitted effect of over 70% in size.
In test [12] the target is Bile acid receptor (Homo sapiens) (UniProt Q96RI1). In words: qHTS assay for small molecule agonists of farnesoid X receptor signaling (AID 588527).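 Note: 0% = vehicle basal and 100% = reference agonist.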 The note with it: HEK293T FXR-UAS-bla, beta-lactamase ratio, 16 h; activation: stronger effect = higher value. Put shortly:
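Read-out: beta-lactamase reporter fluorescence with CCF4 substrate in GeneBLAzer FXR-UAS-bla HEK293T cells, after 16 h compound exposure at 37 C. Response scaled between DMSO basal (0%) and chenodeoxycholic acid at 100 uM (100%).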

Molecules are shown by their SMILES. “And” between values parts separate entries of the source, which are not always exact repeats. Equal values may be shown once. Inconclusive results are not listed. The source made the active and inactive calls. Unless noted, calls come from the whole dose curve.

Sequence of Bile acid receptor (Homo sapiens) (Q96RI1 whole entry, looked up): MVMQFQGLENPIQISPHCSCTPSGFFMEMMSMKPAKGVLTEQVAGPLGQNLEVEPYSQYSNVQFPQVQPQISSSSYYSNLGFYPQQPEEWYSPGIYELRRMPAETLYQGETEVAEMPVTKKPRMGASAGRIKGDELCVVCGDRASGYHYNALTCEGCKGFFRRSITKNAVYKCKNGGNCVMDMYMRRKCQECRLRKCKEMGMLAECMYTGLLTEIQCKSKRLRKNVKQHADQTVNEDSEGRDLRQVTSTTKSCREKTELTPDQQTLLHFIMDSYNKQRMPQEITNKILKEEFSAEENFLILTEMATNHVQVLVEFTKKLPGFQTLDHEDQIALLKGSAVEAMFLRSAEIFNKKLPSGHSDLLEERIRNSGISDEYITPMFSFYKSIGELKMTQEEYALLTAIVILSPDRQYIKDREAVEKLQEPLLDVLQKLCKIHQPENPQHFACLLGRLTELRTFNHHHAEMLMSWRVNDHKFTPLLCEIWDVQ

Turning to `Nc1ncnc2c1c(-c1cccc(OCc3ccccc3)c1)cn2C1CC(CN2CCC2)C1` (stereo not given), the Potency entry in test [1], in [2], in [3], in test [4] and in test [5] was “inactive” each time.

`COc1cccc(Nc2c(C(N)=O)cnc3c(C)cc(S(=O)(=O)c4cccc(C(=O)N(C)C)c4)cc23)c1`: the results for the Potency in test [2], in test [6] and in [3] were 21.1 µM (active), 13.3 µM (active) and 16.8 µM (active), respectively. Also, the Potency result in test [4], in test [7] and in test [5] was “inactive” throughout.

`COC(=O)[C@H](CCCN=C(N)N)NS(=O)(=O)c1ccc(C)cc1`: the Potency result in test [1], in test [4] and in test [5] was “inactive” in each case. For the same compound, the Potency in test [6] is 17.2 µM (active). Also, the activity change, negative = inhibition in test [7] is -0.183%.

Take `COc1ccc2c(c1)c(C1=C(c3c[nH]c4ccccc34)C(=O)NC1=O)cn2CCCN(C)C`: in test [2], the Potency is 0.485 µM (active). In [5], the Potency entry is “inactive”.

Regarding `NC1=N[C@@]2(c3cc(NC(=O)c4ccc(F)cn4)ccc3F)COC[C@@H]2CS1`, the figures for the Potency in [2] and in [6] were 17.2 µM (active) and 19.3 µM (active), respectively. In addition, the Potency result in [5] was “inactive”.

Take `C[C@@H]1[C@H](C)CC[C@]2(C(=O)O)CC[C@]3(C)C(=CC[C@@H]4[C@@]5(C)CC[C@H](O)C(C)(C)[C@H]5CC[C@]43C)[C@@H]12`: the Potency result in test [1], in test [3] and in [5] was “inactive” throughout. The Potency in test [2] is 35.2 µM (active).

In test [8], `NC1=N[C@H]2[C@H](CS[C@H]2CCCCC(=O)O)N1` registered a parasite growth, % of DMSO control of 88.8% [at 9.64 µM]. The parasite growth remaining, % of DMSO control (lower = more inhibition) in test [9] was determined as 94.1% [at 9.64 µM]. For the same compound, the parasite growth, % of control (lower = inhibition) in [10] was determined as 82% [at 9.64 µM]. Besides, the Potency result in [1], in [2], in test [3], in test [4] and in test [5] was “inactive” throughout. Also, the activity change, negative = inhibition in test [7] was -19.4% [at 27.1 µM].

With `CNC(=O)c1ccc(N2C(=S)N(c3cnc(C#N)c(C(F)(F)F)c3)C(=O)C23CCC3)cc1F`, in [1], the Potency is 21.7 µM (active). Further, the Potency result in [4] and in test [5] was “inactive” throughout. Also, in [7], the activity change, negative = inhibition is -16.7%.

Consider `O=c1cc(-c2cccc3c2Sc2ccccc2S3)oc(N2CCOCC2)c1`, for which the Potency entry in [1], in test [3] and in test [5] was “inactive” throughout. Further, in test [11], the Potency was 3.55 µM (active).

Turning to `CN(C)C(=O)[C@H](O)[C@H](Cc1ccccc1)NC(=O)c1cc2cc(Cl)ccc2[nH]1`, the Potency entry in [1], in test [6], in [3], in test [4] and in [5] was “inactive” throughout. Besides, the activity change, negative = inhibition in [7] was -8.95%.

Regarding `CCCCOc1ccc(C(=O)Nc2ccc(F)cc2F)cc1`, the Potency result in test [1], in test [3], in [7] and in [5] was “inactive” throughout.

For `CC(C)c1cnn2c(NCc3ccccc3)cc(NCCCCCCN)nc12`, the Potency in [2] is 1.93 µM (active); in test [6] it was 1.09 µM (active); in test [3], 1.53 µM (active); in [11], 10 µM (active); in [7], 22.4 µM (active). The Potency entry in test [5] was “inactive”.

On to `CC(C)(OCc1nn(Cc2ccccc2)c2ccccc12)C(=O)O`, for which the Potency entry in test [1], in test [4], in test [7] and in test [5] was “inactive” in each case.

As to `O=c1c(O)c(-c2ccc(O)cc2)oc2cc(O)cc(O)c12`, in test [12], the activation is 0.454% (inactive) and 2.54% (inactive). Further, the Potency entry in test [1], in [2], in test [3], in [4], in test [7] and in test [5] was “inactive” each time.

Regarding `Nc1ncnc2ccccc12`, the Potency in test [2] is 15.3 µM (active); in [6], 12.2 µM (active); in test [3] it was 24.3 µM (active). Further, the Potency entry in test [4] and in [5] was “inactive” in each case. In addition, in test [7], the activity change, negative = inhibition came out at 2.32%.

The values are drawn from PubChem BioAssay (NCATS).
